Bioassay records from PubChem.
TEAD-YAP inh – TEAD-YAP interaction inhibition | 640,000 compounds, 1.4% hits | inhibition, % at 9.12 µM | HEK-TIYL cells, TEAD-Gal4/YAP UAS-luciferase luminescence; in the data active = inhibition above about 32%;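 note: 0% = median of test compound wells and 100% = reference inhibitor wells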
FBW7 activator – human FBW7 E3 ligase activation, primary screen; Q969H0; AlphaScreen FBW7–phospho-cyclin E peptide binding, activator screen; normalized activity (activation), % at 26.1 µM; 650,000 compounds, 0.13% hits; AID 1259310; in the data active = normalized activity above about 1.9%;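 note: purified mutant Fbw7 with reduced substrate affinity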
MITF inh – inhibitors of human MITF; AlphaScreen MITF homodimerization, bead proximity signal; inhibition, % at 2.6 µM; 650,000 compounds, 0.91% hits; in the data active = inhibition above about 50%;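 note: 0% = vehicle wells with protein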
GPR151 activ – human GPR151 activation; Q8TDV0; PathHunter beta-arrestin GPR151 cells, luminescence; activation, % at 11.2 µM; 650,000 compounds, 1% hits; in the data active = activation above about 4.9%;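 note: 0% = median of compound wells and 100% = cells with positive control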
GPR151 conf act – confirmation of human GPR151 activators. GPR151 PathHunter beta-arrestin cells, luminescence, 90 min; % of EA-reagent control over plate median. shares compounds with GPR151 activ. activation, % at 11.2 µM. 6,700 tested, under 10 active;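 active = mean percent activation across replicates above the confirmation screen cutoff of 4.91%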
GPR119 ag – GPR119 activation, counter-screen for GPR151 activators; shares compounds with GPR151 activ; activation, % at 11.2 µM; 6,700 compounds, 0.3% hits; GPR119 PathHunter beta-arrestin cells, luminescence, 90 min; 0 = compound-well median, 100 = enzyme-acceptor control;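 active = mean percent activation in the counterscreen above 29.09%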;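 note: counterscreen on off-target GPR119 to flag nonselective hits from the GPR151 activator screen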
Target sequence (Q8TDV5 whole entry, looked up): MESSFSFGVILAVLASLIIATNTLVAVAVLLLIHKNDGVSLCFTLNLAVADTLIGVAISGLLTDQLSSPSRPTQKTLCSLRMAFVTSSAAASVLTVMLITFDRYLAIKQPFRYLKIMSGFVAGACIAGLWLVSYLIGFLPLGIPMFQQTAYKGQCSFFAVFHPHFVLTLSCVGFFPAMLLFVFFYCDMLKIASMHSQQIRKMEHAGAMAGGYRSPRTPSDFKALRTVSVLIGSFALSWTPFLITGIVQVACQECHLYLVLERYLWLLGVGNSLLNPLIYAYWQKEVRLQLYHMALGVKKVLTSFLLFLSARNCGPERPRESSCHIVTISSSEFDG
Active calls of the source: *; x = not tested or not shown; ! = not confirmed by another sample. In the library only some 3.4% were active in any assay of this set; here they are far more common.

SMILES | TEAD-YAP inh | FBW7 activator | MITF inh | GPR151 activ | GPR151 conf act | GPR119 ag
OCCNc1cc(N2CCCC2CO)ncn1 (stereo not given) | 7 | 0 | -2 | 0 | x | x
Cc1ccc(-c2nnc(CCC(=O)N(C)Cc3ccccc3)o2)s1 | -73 | 0 | 7 | -1 | x | x
CC(C)(C)c1ccc(OCCON2C(=O)CCC2=O)c(Cl)c1 | 2 | 0 | -28 | 3 | x | x
Cc1cc(C)cc(NC(=O)CCn2c(=O)sc3ccccc32)c1 | 13 | 0 | 1 | -2 | x | x
Cn1nnc2cc(NC(=O)NCc3ccccc3)ccc21 | -9 | 0 | 10 | 6.3* | 0 | -3
C/C(CCC(=O)OC[C@H]1O[C@H](C#Cc2ccccc2)C=C[C@@H]1Oc1ccc(C)cc1)=N\O[C@H](C)CN1CCCc2nc(C)c(C)cc21 | x | 0 | 11 | 7.0* | 0 | -5
CSCCCNC(=O)Cn1nnnc1CN1CCCCCC1 | 3 | 0 | 7 | 13* | 0 | 3
O=[N+]([O-])c1cccc(C2SCCN2S(=O)(=O)c2ccc(Br)cc2)c1 (stereo not given) | 5 | 0 | 12 | 5.8* | -1 | -17
O=C(CN1C(=O)c2ccccc2C1=O)Nn1c(-c2cccc(Cl)c2)nc2ccccc2c1=O | -10 | 1 | 19 | 6.7* | 0 | 13
CCOC(=O)N1CCN(C(=O)CSc2ccc(-c3cccnc3)nn2)CC1 | 9 | 1 | 7 | 4.9* | 1 | 6
Cc1cnc(N2CCC(N3CCOCC3)CC2)nc1NCCN(C(C)C)C(C)C | 1 | 0 | -9 | 6.7* | -1 | 6
CN1CCN(C(=O)c2cc3ccccc3nc2Cl)CC1 | 4 | 0 | 5 | 8.0* | -1 | -5
COc1cccc(OCCCOc2cccc3ccc(C)nc23)c1 | 9 | 0 | 10 | 5.4* | 0 | -6
O=C(CSc1ccc2nnc(-c3cccs3)n2n1)NCc1ccccc1 | -2 | 0 | 10 | 0 | x | x
Fc1ccc(/C=N/Nc2nc3ccccc3s2)cc1 | -64 | 0 | 3 | 7.0* | -1 | 4
CC(C)OC(=O)CC(NC(=O)OC(C)(C)C)c1ccccc1 (stereo not given) | x | 0 | 10 | 8.1* | 0 | 7
CCOC(=O)C1=C(c2ccccc2)N=c2s/c(=C\c3c(C)n(Cc4ccccc4)c4ccccc34)c(=O)n2C1c1cccs1 (stereo not given) | -6 | 0 | 21 | -1 | x | x
COCCn1c(C)cc(O)c(C(c2cccnc2)N2CCCCC2)c1=O (stereo not given) | -1 | 0 | 16 | 0 | x | x
CCCN(CCC)CCCN1C(=O)C2C(C(=O)Nc3ccc(F)c(Cl)c3)C3C=CC2(O3)C1C(=O)NC1CCCC(C)C1C (stereo not given) | 2 | 0 | -7 | -1 | x | x
CCc1cc(Br)ccc1NC(=O)CCN1C(=O)C2C3CCC(C3)C2C1=O (stereo not given) | 4 | 0 | 5 | 0 | x | x
COC(=O)c1cccc(NC(=O)c2ccc(Br)o2)c1 | -12 | 1 | 20 | 1 | x | x
COC1COC(=O)[C@@H](C)NC(=O)C/C=C/[C@H](C)[C@@H](OC)COC(=O)C/C=C/[C@@H]1C (stereo not given in full) | x | 0 | -3 | 1 | x | x
O=C(NC1CCCCC1)c1nn2c(C(F)(F)F)cc(-c3ccccc3)nc2c1Br | 1 | 0 | 0 | 5.0* | 0 | 1
NC(=O)c1nn2c(c1Br)NC(c1ccccc1)CC2C(F)(F)F (stereo not given) | 2 | 0 | -11 | -1 | x | x
CO[C@@H]1COC(=O)C/C=C/[C@H](C)[C@H](OC)COC(=O)[C@H](C)COC(=O)C/C=C/[C@@H]1C | x | 0 | -1 | 5.1* | 1 | 6
SMILES | TEAD-YAP inh | FBW7 activator | MITF inh | GPR151 activ | GPR151 conf act | GPR119 ag
Cc1ccc2c(c1)-c1c(cnn1CC(=O)NCCN(C)C)CO2 | -1 | 0 | 0 | 11* | 0 | 5
CC(C)N(Cc1nc(-c2ccccc2)no1)C(=O)CCCN1C(=O)c2ccccc2C1=O | 9 | 0 | 14 | 11* | 0 | -4
O=C(c1cc(-c2cccc(Cl)c2)nc2ccccc12)N1CCOCC1 | 7 | 0 | -10 | 11* | -1 | -3
CC[C@@H](C(=O)[C@@H](C)[C@@H](O)[C@H](C)[C@@H]1O[C@@H]([C@@H](CC)C(=O)O)CC[C@@H]1C)[C@H]1O[C@]2(C=C[C@@H](O)[C@]3(CC[C@@](C)([C@H]4CC[C@](O)(CC)[C@H](C)O4)O3)O2)[C@H](C)C[C@@H]1C | 78*! | 0 | -4 | 11*! | 0 | 6
COc1ccc(O[C@H]2C=C[C@@H](c3ccccc3)O[C@@H]2COC(=O)CC/C(C)=N/O[C@@H](C)CN2CCCCc3nc(C)c(C)cc32)cc1 | x | 0 | 2 | 1 | x | x
CC1(C)CC(=O)N(CC(=O)N2CCCCC2)c2ccccc2S1 | -5 | 1 | 9 | 5.7* | -1 | -2
CNC(=O)c1cc2c(=O)n3ccccc3nc2n(C2CCCC2)c1=N | 5 | 0 | 1 | 1 | x | x
O=C(Nc1nc(-c2nc3ccccc3s2)cs1)c1ccc(S(=O)(=O)N2CCCC2)cc1 | -6 | 0 | -2 | 2 | x | x
CCCCN(CC)c1ncnc2scc(-c3ccccc3)c12 | 6 | 0 | -9 | 8.0* | 0 | -11
Cc1ccc2c(c1)-c1c(cnn1CC(=O)N(C)c1ccccc1C)CO2 | 13 | 0 | 2 | 7.1* | 0 | -4
COc1c([N+](=O)[O-])c(=O)oc2ccc([N+](=O)[O-])cc12 | -2 | 0 | 7 | -2 | x | x
N/C(=N\N=C\c1ccc2c(c1)OCO2)SC1CC(=O)N(c2ccc(C(=O)O)cc2)C1=O (stereo not given) | 6 | 0 | 15 | 1 | x | x
Cc1cc(C(=O)N2CCOCC2)c(C)o1 | -8 | 0 | 15 | 0 | x | x
COc1ccc(N/C=C(/C#N)c2nc(-c3ccccc3)cs2)cc1 | -3 | 0 | 4 | 10.0* | -1 | -14
Clc1ccc(Nc2ncnc3sc4c(c23)CCCC4)cc1 | -1 | 0 | -6 | 2 | x | x
Cc1cnc(C)c(NC2CCCCNC2=O)n1 (stereo not given) | 11 | 0 | 6 | 8.0* | 2 | 0
CC(C)NC(=O)CN1C(=O)c2ccccc2C1=O | -7 | 0 | 3 | 2 | x | x
COCCN(Cc1cccc(OC)c1)C(=O)c1nc2ccc(-c3ccnc(N)n3)cc2s1 | -10 | 0 | 15 | 0 | x | x
O=C(CN1C(=O)C2C3C=CC(C3)C2C1=O)N1CCN(c2ccccc2)CC1 (stereo not given) | -3 | 0 | 15 | 5.5* | 0 | 0
O=C(c1cc(-c2ccc(Cl)cc2)nc2ccccc12)N1CCOCC1 | 3 | 0 | -3 | 0 | x | x
c1ccc2c(c1)OC[C@@H](c1nc3ccc(-c4ccncc4)cc3[nH]1)O2 | -35 | 0 | 10 | 0 | x | x
COc1ccc(-c2csc(/C(C#N)=C/Nc3ccc(F)c([N+](=O)[O-])c3)n2)cc1OC | 1 | 0 | -3 | 5.2* | 3 | 8
COc1ccc(OC)c(NC(=O)c2ccc(C)cc2)c1 | -9 | 0 | -2 | 0 | x | x
N#CC1=C(N)N(c2ccccc2)C2=C(C(=O)CCC2)C1c1ccc(F)cc1 (stereo not given) | -1 | 0 | -6 | 4 | x | x
